# Screens deposited in PubChem by Broad Institute.
# Casp6 inh: inhibitors of human caspase-6. P55212. purified caspase-6, Z-VEID-R110 cleavage fluorescence. inhibition, % at 12.5 µM. 0.53% of 350,000 active. AID 686996;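 active = mean inhibition across replicates at least about 35%, with every replicate also reaching that limit, limit read from the data; inconclusive = only one of the two criteria met; inactive = neither criterion met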;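 also: 0% = median of neutral control wells and 100% = no fluorescence left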
# Ecoli rRNA inh: selective bacterial rRNA inhibition in E. coli. E. coli WT GFP vs humanized-ribosome RFP mutants, fluorescence, 24 h; stronger effect = lower value; DMSO median 0, no signal -100. GFP signal change (wild-type ribosome), % (test concentration not listed). 1.6% of 350,000 active;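 active = significant combined selectivity score with lowered wild-type GFP, culture density cut under 30%, mutant RFP and density less affected; inactive = any of these conditions unmet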
# RAD52 inh: blocks human RAD52 DNA annealing | P43351 | recombinant RAD52 DNA annealing, FRET fluorescence | inhibition, % at 18.7 µM | 0.46% of 360,000 active | AID 651710;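 active = every replicate showing at least 50% inhibition; inconclusive = mean inhibition at least 50% but not in every replicate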
# Target sequence (P43351 whole entry, looked up): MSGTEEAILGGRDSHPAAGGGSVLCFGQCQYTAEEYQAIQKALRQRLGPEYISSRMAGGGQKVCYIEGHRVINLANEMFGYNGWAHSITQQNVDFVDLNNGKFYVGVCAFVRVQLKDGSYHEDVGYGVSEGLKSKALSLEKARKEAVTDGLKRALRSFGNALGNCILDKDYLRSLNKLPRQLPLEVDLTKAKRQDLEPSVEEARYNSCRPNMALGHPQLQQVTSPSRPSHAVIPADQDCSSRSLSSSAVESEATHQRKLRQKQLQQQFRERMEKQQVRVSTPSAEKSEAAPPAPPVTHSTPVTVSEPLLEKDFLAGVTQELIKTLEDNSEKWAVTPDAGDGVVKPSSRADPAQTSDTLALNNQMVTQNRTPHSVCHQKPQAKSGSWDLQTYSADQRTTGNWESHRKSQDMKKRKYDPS
# AF4-AF9 inh: inhibitors of human MLL-AF4/AF9 interaction; P42568; AlphaScreen, biotin-AF4 peptide binding to FLAG-AF9; inhibition, % at 10 µM; 0.47% of 350,000 active; AID 651704;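 active = every replicate reaching a set inhibition limit, whatever the replicate mean, cut at about 25% in these data; inconclusive = mean inhibition reaches that limit but some replicates miss it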;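 also: 0% = plate neutral control median and 100% = total signal loss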
# NSD2 HMT inh: NSD2 (human) methyltransferase inhibition; NSD2 peptide methylation, AlphaScreen, 120 min; inhibition, % at 12.5 µM; AID 743445; 0.54% of 310,000 active; O96028; in the data active = inhibition above about 50%
# AID977621: growth inhibition of wild-type GFP E. coli, dose response, H69 mutant RFP, cherry-pick. shares compounds with Ecoli rRNA inh. E. coli wild-type GFP strain growth, fluorescence, 24 h. activity change, negative = inhibition at 50 µM. 1,900 tested, under 10 active. AID 977621;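 active = Wild-type ribosome reporter drop at least double the humanized mutant ribosome reporter drop, growth loss under a set limit; inconclusive = no clear call, values can overlap the other calls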;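 also: wild-type GFP and H69 mutant RFP strains grown together 50/50 in each well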
# AID977628: E. coli growth inhibition, wild-type GFP versus h24 humanized RFP strain, dose response, h24 mutant RFP vs wild-type GFP, cherry-pick; shares compounds with Ecoli rRNA inh; E. coli WT GFP strain growth, fluorescence, 24 h; activity change, negative = inhibition at 50 µM; 1,900 tested, under 10 active; AID 977628;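 active = compound lowering the normal-ribosome reporter at least twice as much as the humanized-ribosome reporter, growth loss under a set limit; inconclusive = no clear call, values can overlap the other calls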;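 also: wild-type GFP and h24 humanized RFP strains co-cultured 1 to 1 per well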
# * marks the source's active call; other numbers are inactive results; ? = inconclusive; / = not tested or not shown; ! = repeats disagree. Sampled rows, rich in hits. Any-hit rate of the full collection: about 2.5%.
SMILES,Casp6 inh,Ecoli rRNA inh,RAD52 inh,AF4-AF9 inh,NSD2 HMT inh,AID977621,AID977628
C[C@H](CO)N1C[C@H](C)[C@@H](CN(C)Cc2ccccc2)Oc2ccc(NS(=O)(=O)c3ccccc3)cc2CC1=O,2,-2,-8,1,/,/,/
Cc1cccc(NS(=O)(=O)c2cc3c(cc2C)NC(=O)CO3)c1,-3,-18*,-6,2,/,-1,-9.1
CO[C@@H]1CN(C)C(=O)c2cc(NC(=O)c3ccccc3)ccc2OC[C@H](C)N(C)C[C@@H]1C,2,2,3,0,/,/,/
COc1ccc(S(=O)(=O)n2cccc2)cc1,-1,-23*,-11,-9,-6,?,?
COc1cc(-c2cc3nc(NCCc4ccncc4)ccn3n2)cc(OC)c1OC,0,-18*,-1,2,-1,/,?
CN1C(=O)c2cccc3c(S(=O)(=O)NCCc4ccccc4)ccc1c23,-2,-23*,-15,-2,-17,?,/
Cc1noc(C)c1S(=O)(=O)Nc1ccc2c(c1)C(=O)N([C@H](C)CO)C[C@H](C)[C@@H](CN(C)S(=O)(=O)c1c(C)noc1C)O2,/,2,/,/,/,/,/
COc1ccccc1-c1noc2ncnc(Nc3cccc(C)c3C)c12,-1,-16*,-22,1,/,-16,-15
COc1ccc(C(=O)Nc2ccc3c(c2)C(=O)N(C)C[C@@H](OC)[C@@H](C)CN(C)[C@H](C)CO3)cc1,9,4,-3,1,/,/,/
COc1ccc2cc(/C=N/NC(=O)CN3CCOCC3)c(Cl)nc2c1,/,/,/,/,0,/,/
CCCCc1ccc(S(=O)(=O)Nc2ccc(C)c(NS(C)(=O)=O)c2)cc1,-4,-35*,-8,-3,-4,-2.8,/
COC(=O)c1ccc(CCc2cc(O)c(Br)cc2O)cc1,7,-19*,-53,-3,-1,-9.5,-3.5
O=C(Nc1ccccc1)N1CCc2c([nH]c3ccccc23)C1C(F)(F)F (centres undefined),-3,/,-5,/,17,/,/
Nc1cc([N+](=O)[O-])ccc1Nc1ccc(O)cc1,3,-24*,-3,23,45,/,?
Cc1cc(C)cc(NC(=O)Nc2ccc3c(c2)N(C)C(=O)CS3)c1,0,-2,-115,-2,/,/,/
CCC[N+]1(CC#CC(O)(c2ccccc2)C2CCCCC2)CCCCC1 (centres undefined),-3,-36*,-18,1,-1,-4.8,-11
COc1ccc(NC(=O)Nc2ccc3c(c2)C(=O)N([C@@H](C)CO)C[C@@H](C)[C@H](CN(C)Cc2ccccc2)OCCCC[C@@H](C)O3)cc1,0,3,40,4,/,/,/
O=C(Nc1cccc(F)c1)N1CCCCN2[C@@H](CO)[C@H](c3ccc(C#Cc4ccccc4)cc3)[C@@H]2C1,1,-54,-78,1,/,/,/
OCC1CCCCN1C(=S)NCc1ccco1 (centres undefined),1,9,-6,0,0,/,/
O=C(NCc1ccccc1)c1ccc(-c2cn[nH]c2)c2ccoc12,0,-20*,-7,-1,0,2.6,-8.2
COc1cc(OC)c2ccc(=O)oc2c1C(CCN1CCCC(C)C1)c1ccc(N(C)C)cc1 (centres undefined),-5,1,16,22,/,/,/
COc1ccccc1/C=N/Nc1nc(C)cc(=O)[nH]1,4,9,-52,1,10,/,/
COc1ccc(-c2noc(=O)n2Cc2ccccc2Cl)cc1,-2,-15*,-8,-13,-4,/,0.49
C[C@H](CO)N1C[C@H](C)[C@H](CN(C)C(=O)Nc2ccc3c(c2)OCO3)Oc2c(NC(=O)c3cnccn3)cccc2C1=O,0,2,6,-3,/,/,/
COc1ccc(S(=O)(=O)N(C)C[C@@H]2OCCCC[C@H](C)Oc3ccc(NC(=O)Nc4ccccc4)cc3C(=O)N([C@@H](C)CO)C[C@@H]2C)cc1,/,3,/,/,/,/,/
SMILES,Casp6 inh,Ecoli rRNA inh,RAD52 inh,AF4-AF9 inh,NSD2 HMT inh,AID977621,AID977628
Cc1cc(C)cc(NS(=O)(=O)c2cc(C(=O)NCc3ccccn3)ccc2Cl)c1,1,-20*,-10,11,-1,-3.2,-8
CC(C)[C@@H]1CC[C@@H](C)C[C@H]1O,-7,-14*,-14,-4,/,-8.1,?
CCOc1ccc(CN(C)C(=O)c2ccc(NS(=O)(=O)c3ccc4[nH]c(=O)[nH]c4c3)cc2)cc1,4,-17*,9,-2,4,-25,?
COc1ccc(CCNC(=S)N2CCC(C(=O)c3ccc(F)cc3)CC2)cc1OC,-5,-36,-14,4,-1,/,/
O=C(Nc1nc2ccccc2n1CCN1CCOCC1)c1ccccc1,0,-16*,-17,0,35,-32,-26
CN(Cc1nnc(-c2ccc(F)cc2)o1)c1ccccc1,-2,-26*,-37,1,-4,-7.6,-7
CN1CCN(C(=O)c2cc3nc(-c4ccco4)cc(C(F)(F)F)n3n2)CC1,1,-27*,-6,-5,6,-9.9,-4.4
O=C(CC1C(=O)NCCN1CC1CCCCC1)NCc1ccc(F)cc1F (centres undefined),-5,-20*,-19,2,0,10,?
O=C(O)c1cc(-c2cccs2)nn1-c1cccc(Cl)c1,3,-33*,-19,0,5,-8.6,?
COc1ccc(OCCC(=O)OCC(=O)NCCC2=CCCCC2)cc1,-4,-24*,-12,2,/,-13,-9.7
O=C(CCC(=O)c1cccs1)OCC(=O)c1ccc(Cl)s1,2,-18*,-20,/,1,-16,/
C[C@H]1CN([C@@H](C)CO)C(=O)c2c(c3ccccc3n2C)-c2ccccc2CO[C@@H]1CN(C)Cc1ccncc1,4,-29*,7,0,/,/,1.5
O=[N+]([O-])c1ccc2c(c1)C(N1CCN(CCO)CC1)Cc1ccc(F)cc1S2 (centres undefined),2,-2,3,16,9,/,/
CN1CCC(=C2c3ccccc3C=Cc3ccccc32)CC1,-3,-8,7,1,/,/,/
COc1ccc2c3c(n(C)c2c1)[C@H](CO)N(Cc1ccc2c(c1)OCO2)CC31CCN(C(=O)c2ccc3c(c2)OCO3)CC1,/,1,/,-3,/,/,/
CCn1c(-c2cc(-c3ccc(OC(C)C)cc3)nc3ccccc23)n[nH]c1=S,7,-28*,-5,4,0,/,?
Cc1occc1C(=O)Nc1ccc2c(c1)CCC2,4,-13*,-5,8,5,?,?
CCCC(=O)Nc1ccc2c(c1)OC[C@H](C)N(C(=O)c1cccnc1)C[C@H](C)[C@@H](OC)CN(C)C2=O,2,2,-36,0,/,/,/
COc1ccc2c3c(n(C)c2c1)[C@@H](CO)N(CC1CCOCC1)CC31CN(C(=O)c2cccc(F)c2)C1,/,4,/,/,/,/,/
